# Screening results (PubChem)
# Most compounds without a hit are left out; they make up all but 3.9% or so of the library.
# NTR1 ag = activates human neurotensin receptor 1; NTR1-U2OS beta-arrestin-GFP spot imaging, agonist mode; activation, % at 20 µM; actives 0.17% (n = 330,000);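 active = activation at or above 40% of the spot to cytoplasm intensity ratio, with at least 20 cells analyzed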;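 also: 0% = DMSO without peptide and 100% = 100 nM NTR1 peptide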
# Target sequence (P30989 whole entry, looked up): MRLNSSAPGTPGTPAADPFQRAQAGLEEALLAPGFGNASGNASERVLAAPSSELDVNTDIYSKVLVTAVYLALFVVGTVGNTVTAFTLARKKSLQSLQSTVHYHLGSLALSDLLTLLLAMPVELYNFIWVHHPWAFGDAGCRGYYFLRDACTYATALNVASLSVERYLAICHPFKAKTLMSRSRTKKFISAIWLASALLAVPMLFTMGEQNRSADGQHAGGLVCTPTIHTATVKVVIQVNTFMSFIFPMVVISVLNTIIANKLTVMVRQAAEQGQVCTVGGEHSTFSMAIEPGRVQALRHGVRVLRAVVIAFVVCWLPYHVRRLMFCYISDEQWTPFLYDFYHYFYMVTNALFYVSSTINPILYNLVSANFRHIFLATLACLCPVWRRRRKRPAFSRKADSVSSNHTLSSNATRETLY
# ALR inh = human ALR oxidase inhibition via reduced H2O2; purified ALR, DTT oxidation, H2O2 HRP-luminol luminescence; inhibition, % (no concentration beside the values); actives 3.8% (n = 290,000);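 active = mean replicate inhibition above about 79%, with every replicate also reaching it, limit read from the data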
# UBC9 SUMO inh = inhibitors of human SUMOylation (UBC9); P63279; actives 0.36% (n = 290,000); HTRF SUMOylation assay, SAE1/SAE2 + UBC9, in vitro; inhibition, % at 35 µM; in the data active = inhibition above about 50%, passing the limit was not always enough
# Cardio protect = modulators protecting cardiomyocytes from myocardial damage. H9c2 cardiomyocytes, H2O2 injury protection, ATPLite, 2 h. protection from H2O2 cell death, % at 20 µM. actives 0.63% (n = 360,000). AID 588492;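 active = compounds giving at least 50% protection of heart cells from peroxide-induced death in the single-dose screen, raw or plate-pattern-corrected value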;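 also: 0% = DMSO wells with peroxide and 100% = DMSO wells without peroxide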
# * hit, by the source's call; ? = inconclusive; . = not tested or not shown.
SMILES,NTR1 ag,ALR inh,UBC9 SUMO inh,Cardio protect
O=C(Oc1ccccc1N1C(=O)C2CCCCC2C1=O)c1ccccc1F (stereo not given),4,0,15,-7
Cc1ccc(C(=O)CCc2ccc(N)cc2)cc1,2,99*,10,-2
O=C(Oc1ccc(/C=N/n2cnnc2)cc1)c1cccc([N+](=O)[O-])c1,0,-6,8,13
COc1ccc(N2CCN(S(=O)(=O)c3ccc(OC)c(C(=O)N4CCCCC4)c3)CC2)cc1,1,.,-18,-12
CCOC(=O)C1(C)CCCN(C(=O)c2cccnc2SC)C1 (stereo not given),.,.,.,5
CN(c1ccccc1C(=O)N1CCN(c2ccccc2)CC1)S(C)(=O)=O,0,87*,12,4
Cc1cc(C)c2cc(CN(Cc3ccco3)C(=S)NCC3CCCO3)c(=O)[nH]c2c1 (stereo not given),8,96*,4,-10
CCOc1ccc(-n2c(SCC(N)=O)nc3sc4c(c3c2=O)CCN(C)C4)cc1,-1,.,10,-2
CN1CCC(=NNC(=O)CN(c2ccc(Oc3ccccc3)cc2)S(C)(=O)=O)CC1,0,1,-22,2
O=C(CN1CCOc2ccccc21)NCc1ccc(F)cc1,4,98*,3,9
CCOC(=O)[C@H]1[C@H]2COc3ccc(C)cc3[C@@H]2N2C(=O)CN(Cc3ccc(OC)cc3)C(=O)[C@@]12C,3,-5,.,4
COc1ccc(/C=C2\CCc3ccccc3C2=O)cc1OC,2,-20,23,-4
OCCN1CCN(CCCN2c3ccccc3Sc3ccc(Cl)cc32)CC1,4,99*,-9,23
C=C(C)COc1ccc(-c2[nH]ncc2-c2ccccc2)c(O)c1,12,?,-14,-34
Cc1cccc(-c2nc3cc([N+](=O)[O-])ccc3o2)c1,-1,-3,-2,-15
C/C(=N\Nc1ccccn1)c1ccc(Br)s1,9,99*,.,-7
Cc1ccc(N2CCN(C(=O)N3CCCC3)CC2)cc1C,-2,96*,14,1
Cc1c(C)c2ccc(OCC(=O)N[C@@H](Cc3ccccc3)C(=O)O)cc2oc1=O,.,11,9,0
O=C(NCC(=O)N(Cc1ccccc1)C(C(=O)NC1CCCCC1)c1ccco1)c1ccco1 (stereo not given),0,9,-10,97*
CCOC(=O)c1cc(-c2ccccc2)nn1CC1CC(c2cccc([N+](=O)[O-])c2)=NO1 (stereo not given),4,3,.,3
O=C(Nc1ccc(N2CCN(Cc3ccccc3F)CC2)cc1)c1ccc([N+](=O)[O-])o1,42*,-18,11,-21
CN1CCc2cccc3c2[C@H]1Cc1ccc(O)c(O)c1-3,-2,99*,16,34
Cc1nc2sc(C(c3ccc(Br)cc3)N3CC(C)OC(C)C3)c(O)n2n1 (stereo not given),0,-19,5,-8
O=C(Cn1[nH]c(=O)c2ccccc2c1=O)OCC(=O)c1ccccc1Cl,0,-7,.,22
Cc1nc2ccc(S(=O)(=O)NC(C(=O)NCc3ccco3)C(C)C)cc2s1 (stereo not given),2,23,-3,-2
SMILES,NTR1 ag,ALR inh,UBC9 SUMO inh,Cardio protect
C=CCn1c(SCC(=O)c2ccccc2)nnc1-c1ccc2c(c1)OCO2,0,.,18,2
Cc1cc(C(=O)NCc2cc(C)n(C)n2)sc1-c1ccccc1,1,-14,-8,-16
c1ccc(CSC2=NCCCN2)cc1,3,-13,7,12
Cc1ccc(CN2CCSc3ccc(C(=O)NCC4CCCO4)cc32)cc1 (stereo not given),2,87*,13,5
Cn1c(SCC(=O)N2CCCCC2)nc2cccnc21,4,-2,4,0
COc1ccccc1NC(=O)CSc1nc(SC)ns1,2,85*,2,0
CCOC(=O)N1CCC(NC(=O)c2cc3c(-c4ccccc4F)nn(C)c3s2)CC1,-1,-1,2,50*
CC(NC(=O)COC(=O)COc1ccc(Cl)cc1)c1ccccc1 (stereo not given),4,-5,.,1
CCCCCCc1c(C)c2ccc(OCC(=O)N[C@@H](Cc3ccccc3)C(=O)O)cc2oc1=O,0,97*,38,-2
CCN1CCN(C(=O)c2ccc3c(Cl)c4c(nc3c2)CCCC4)CC1,1,98*,2,4
O=C(O)COc1ccccc1C(Nc1cccnc1)c1cc(Cl)c2cccnc2c1O (stereo not given),1,.,77*,10
Cc1ccccc1-c1nc(CS(=O)(=O)CC(=O)NCCCN2CCCC2)c(C)o1,-2,-22,9,7
COc1cc(/C=C(/NC(=O)c2ccccc2)C(=O)Nc2ccc(O)cc2)c([N+](=O)[O-])cc1OC,0,99*,16,2
Cc1ccc(CN2CCN(/N=C/c3ccc(O)c(O)c3)CC2)cc1,1,79*,-3,43
O=C(Cc1ccccc1)Nc1nnc(-c2ccccc2)o1,-1,-2,6,7
CSCCCN1CCCC(CO)(Cc2ccc(F)cc2)C1 (stereo not given),1,-2,6,-4
COc1ccc(N=Nc2c(N)n[nH]c2N)cc1,-2,78*,5,-1
CN1Cc2cc(C(=O)c3ccccc3O)cnc2NC1=O,0,87*,9,6
O=C(CCc1ccccc1)NCCSc1ccccc1,1,-23,6,-4
COc1ccc(C(=O)NC(=S)NNC(=O)COc2ccccc2)cc1,0,98*,-17,19
O=C(N/N=C/c1ccccc1)c1ccc(CN2C(=O)c3cccc4cccc2c34)cc1,0,5,50*,6
CN1CCc2cc3c(c4c2[C@H]1[C@H](O)c1ccccc1-4)OCO3,-1,-34,55,6
Cc1ccccc1NN=Nc1nc2c([nH]1)c(=O)n(C)c(=O)n2C,.,.,-7,3
O=C(N/N=C/c1ccc(O)c(O)c1)c1ccc(CSc2cccc3cccnc23)cc1,-2,.,-2,88*
COC(=O)c1ccc(-c2nc3cc(N)ccc3o2)cc1,1,95*,8,-29
SMILES,NTR1 ag,ALR inh,UBC9 SUMO inh,Cardio protect
Cc1ccc(CS(=O)Cc2ccc(C(=O)N3CCN(c4ccccc4)CC3)o2)cc1 (stereo not given),0,94*,-5,0
Cc1ccc(-c2nn3c(C)nnc3c3ccccc23)cc1S(=O)(=O)NCCN1CCOCC1,0,-7,20,-1
NC(=O)c1ccc(NC(=O)CSc2cn(CC(=O)N3CCOCC3)c3ccccc23)cc1,0,99*,11,0
Cc1cc(N(C)Cc2ccccc2)nc(-c2ccccc2)n1,2,.,-3,-14
O=C(CCc1nc2ccccc2c(=O)[nH]1)N1CCN(S(=O)(=O)c2ccc(F)cc2)CC1,2,-3,.,86*
NC(=O)NC1CCCc2c1[nH]c1ccc(Cl)cc21 (stereo not given),-1,98*,3,1
CC(C)(C)c1cc[n+](C2=C([O-])c3ccccc3C(=O)/C2=N\S(=O)(=O)c2ccccc2)cc1,2,-26,50,-5
O=C(O)c1cccc(N2C(=O)CSC2=S)c1,-1,79*,4,4
CN(C)CCCn1c(SCC(=O)Nc2nc(-c3cccc(Br)c3)cs2)nc2ccccc2c1=O,6,99*,9,-28
